Test [1] in a line: ATG_GLI_CIS: Attagene CIS-FACTORIAL HepG2 Assay for human Zinc Finger Protein GLI1 (AID 2282945). As to conditions: HepG2, Attagene cis-factorial reporter mRNA, GLI element; actives raise or lower the signal. The gist of the method:
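Bidirectional curve fits relative to DMSO, using reporter mRNA levels from RT-PCR plus capillary electrophoresis. Cells were HepG2 transiently carrying cis-regulated reporter constructs, harvested 24 h after dosing.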

In test [2] the target is Bile acid receptor (Homo sapiens) (UniProt Q96RI1). Kind of test: ATG_IR1_CIS: Attagene CIS-FACTORIAL HepG2 Assay for human Nuclear Receptor Subfamily 1 Group H Member 4 (NR1H4), IR1 submotif (AID 2282946). The note with it: IR1 reporter transcription, actives raise or lower the signal. The gist of the method:
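HepG2 cells transiently transfected with multiplexed cis-element reporter units read endogenous transcription factor activity. After 24 h compound exposure, reporter mRNA was quantified by RT-PCR, fluorescent labelling, HpaI digestion and capillary electrophoresis; bidirectional fitting versus DMSO baseline.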

Test [3] is described as follows: ATG_GRE_CIS: Attagene CIS-FACTORIAL HepG2 Assay for human Glucocorticoid Response Elements (GRE) (AID 2282947). The note with it: HepG2 GRE cis-reporter, Attagene multiplex mRNA; actives raise or lower the signal. The gist of the method:
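Multiplexed cis-reporter mRNA induction, HepG2, 24 h post-dose. RT-PCR, FAM-labelled, HpaI-digested amplicons by CE. Bidirectional fit vs DMSO.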

Test [4] is described as follows: ATG_ISRE_CIS: Attagene CIS-FACTORIAL HepG2 Assay for human Interferon Regulatory Factor 1 (IRF1) binding to an Interferon-Stimulated Response Element (ISRE) (AID 2282948). As to conditions: HepG2 ISRE cis-reporter (Attagene), mRNA transcription readout; actives raise or lower the signal. The gist of the method:
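Endogenous transcription factor activity read as reporter transcript abundance via RT-PCR and capillary electrophoresis. HepG2 cells transiently transfected, 24 h chemical exposure. Gain or loss fitted against DMSO baseline.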

Test [5] can be described thus: ATG_M_32_CIS: Attagene CIS-FACTORIAL HepG2 Assay for M32 Transcription Factor (Internal Marker) (AID 2282949).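 Note: background control marker of the multiplexed CIS panel rather than a real target.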 The note with it: HepG2 Attagene cis-factorial M32 reporter, mRNA; actives raise or lower the signal. The gist of the method: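 Using DMSO as baseline, bidirectional curve fits were applied to reporter mRNA signals. These came from transiently transfected HepG2 cells exposed for 24 h, with RNA analysed by RT-PCR, FAM primer extension, HpaI digestion and CE.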

Test [6] in a line: ATG_M_06_CIS: Attagene CIS-FACTORIAL HepG2 Assay for M06 Transcription Factor (Internal Marker) (AID 2282950). The note with it: HepG2 Attagene CIS-FACTORIAL M06 internal marker reporter; actives raise or lower the signal. The gist of the method:
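Fluorescence-labelled RT-PCR products from cis-promoter reporter units, cut with HpaI and resolved by capillary electrophoresis, give the signal. Cells are human HepG2, dosed for 24 h. Serves as background control, fitted relative to DMSO.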

The target in test [7] is Hypoxia-inducible factor 1-alpha (Homo sapiens) (UniProt Q16665). As to the kind of experiment: ATG_HIF1a_CIS: Attagene CIS-FACTORIAL HepG2 Assay for human Hypoxia Inducible Factor 1 (HIF1A) (AID 2282951). As to conditions: HepG2 Attagene cis-factorial HIF1a reporter transcription; actives raise or lower the signal. The gist of the method:
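Endogenous-TF cis reporter readout, human HepG2 cells, 24 h incubation; mRNA detected via RT-PCR and capillary electrophoresis fluorescence; DMSO-normalised bidirectional fitting.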

For test [8], the target named is Hepatocyte nuclear factor 6 (Homo sapiens) (UniProt Q9UBC0). Kind of test: ATG_HNF6_CIS: Attagene CIS-FACTORIAL HepG2 Assay for human Hepatocyte Nuclear Factor 6 (HNF6) (AID 2282952). The note with it: HepG2 Attagene cis-factorial HNF6 reporter transcription; actives raise or lower the signal. The gist of the method: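 Using cis-element reporters in HepG2 liver cells, the assay tracks endogenous factor-driven transcription 24 h post-dosing. Signal comes from 6-FAM-labelled, HpaI-digested RT-PCR fragments, with gain or loss scored against DMSO.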

For test [9], the target named is Heat shock factor protein 1 (Homo sapiens) (UniProt Q00613). Kind of test: ATG_HSE_CIS: Attagene CIS-FACTORIAL HepG2 Assay for human Heat Shock Transcription Factor 1 (HSE) (AID 2282953). The note with it: HepG2 HSE cis-reporter, Attagene RNA transcription; actives raise or lower the signal. The gist of the method:
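After a 24 h incubation with test chemical, transfected HepG2 cells were harvested for RNA; reporter transcripts were measured by RT-PCR and capillary electrophoresis. Values reflect gain or loss of signal relative to DMSO.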

Test [10] can be described thus: ATG_MRE_CIS: Attagene CIS-FACTORIAL HepG2 Assay for human Metal Responsive Element (MRE) (AID 2282954). As to conditions: HepG2 MRE cis-reporter transcription, Attagene multiplex; actives raise or lower the signal. The gist of the method:
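Multiplexed cis-reporter assay in human HepG2 liver cells, 24 h incubation with test chemical. Reporter transcripts measured by RT-PCR and capillary electrophoresis; values from bidirectional curve fitting versus DMSO.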

Test [11] is described as follows: ATG_PBREM_CIS: Attagene CIS-FACTORIAL HepG2 Assay for human Phenobarbital-responsive Enhancer Module (PBREM) (AID 2282955). As to conditions: HepG2 PBREM cis-reporter, Attagene multiplexed transcription; actives raise or lower the signal. The gist of the method:
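Readout: reporter mRNA, fluorescent RT-PCR fragments separated by capillary electrophoresis. System: HepG2 transiently transfected with cis-regulated reporter units. Exposure: 24 h. Analysis: bidirectional, DMSO baseline.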

The target in test [12] is Paired box protein Pax-6 (Homo sapiens) (UniProt P26367). Kind of test: ATG_Pax6_CIS: Attagene CIS-FACTORIAL HepG2 Assay for human Paired Box 6 (PAX6) (AID 2282956). The note with it: HepG2 CIS-FACTORIAL PAX6 reporter transcription, RNA readout; actives raise or lower the signal. The gist of the method:
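Read-out is reporter transcript level, measured by RT-PCR with fluorescent primer extension and capillary electrophoresis after 24 h dosing of transfected HepG2 cells. Activity in either direction fitted relative to DMSO control.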

The nature of test [13]: ATG_PXRE_CIS: Attagene CIS-FACTORIAL HepG2 Assay for human Pregnane X Receptor Element (PXRE) (AID 2282957). As to conditions: HepG2 Attagene CIS-FACTORIAL PXRE reporter, mRNA; actives raise or lower the signal. The gist of the method:
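Using HepG2 transfected with multiple reporter transcription units, endogenous factor-driven transcription was scored as reporter mRNA after 24 h exposure.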

Test [14] in a line: ATG_PPRE_CIS: Attagene CIS-FACTORIAL HepG2 Assay for human Peroxisome Proliferator-activated Response Element (PPRE) (AID 2282958). As to conditions: HepG2 PPRE cis-element reporter, Attagene transcription factor profiling; actives raise or lower the signal. The gist of the method: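 After human HepG2 hepatoma cells were transiently transfected with cis-promoter reporter constructs, they were exposed to test chemicals for 24 hours. Reporter RNA was then reverse-transcribed, PCR-amplified, FAM-labeled, HpaI-digested and quantified by capillary electrophoresis.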

A short description of test [15]: ATG_RORE_CIS: Attagene CIS-FACTORIAL HepG2 Assay for human RAR-related Orphan Receptor Element (RORE) (AID 2282959). As to conditions: HepG2 Attagene cis-factorial RORE reporter, mRNA; actives raise or lower the signal. The gist of the method:
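Measured here: transcript induction of a cis-regulated reporter in HepG2 cells transiently transfected via FuGene 6. After 24 h, RNA was processed by RT-PCR and fluorescent capillary electrophoresis; DMSO defined baseline activity.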

A short description of test [16]: ATG_Sox_CIS: Attagene CIS-FACTORIAL HepG2 Assay for human SRY-box transcription factor (SOX) (AID 2282960). The note with it: HepG2 Attagene cis-factorial SOX reporter, mRNA; actives raise or lower the signal. The gist of the method:
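Using transiently transfected HepG2 cells, reporter transcription driven by cis elements was assessed 24 h after dosing. Signal was fluorescence of capillary-separated RT-PCR products, with DMSO defining baseline activity.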

In test [17] the target is Transcription factor Sp1 (Homo sapiens) (UniProt P08047). As to the kind of experiment: ATG_Sp1_CIS: Attagene CIS-FACTORIAL HepG2 Assay for human Specificity Protein 1 (Sp1) (AID 2282961). As to conditions: HepG2 Sp1 cis-reporter transcription, actives raise or lower the signal. The gist of the method: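 After transient transfection of HepG2 cells with cis-promoter reporter units and 24 h chemical treatment, reporter transcripts were quantified by RT-PCR and capillary electrophoresis fluorescence. Gain- and loss-of-signal fitted against DMSO.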

A short description of test [18]: ATG_SREBP_CIS: Attagene CIS-FACTORIAL HepG2 Assay for human Sterol Regulatory Element Binding (SREBP) (AID 2282962). As to conditions: HepG2 Attagene cis-factorial SREBP reporter, mRNA; actives raise or lower the signal. The gist of the method:
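Endogenous SREBP activity read as cis-element-driven reporter transcript in transiently transfected HepG2, 24 h post-dosing; quantified via RT-PCR plus capillary electrophoresis of fluorescent fragments. Gain or loss of signal fitted relative to DMSO baseline.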

For test [19], the target named is Signal transducer and activator of transcription 3 (Homo sapiens) (UniProt P40763). Kind of test: ATG_STAT3_CIS: Attagene CIS-FACTORIAL HepG2 Assay for human Signal Transducer and Activator of Transcription 3 (STAT3) (AID 2282963). The note with it: HepG2, Attagene cis-factorial STAT3 reporter transcription; actives raise or lower the signal. The gist of the method: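 Cis-factorial format: endogenous transcription factors in HepG2 drive transfected reporter units. After 24 h treatment, reporter RNA was reverse-transcribed, amplified, FAM-labelled and HpaI-digested before CE analysis; activity scored in both directions against DMSO.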

The nature of test [20]: ATG_TA_CIS: Attagene CIS-FACTORIAL HepG2 Assay for human TA Basal Promoter (AID 2282964). As to conditions: HepG2 Attagene CIS-factorial TA basal promoter reporter; actives raise or lower the signal. The gist of the method:
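Multiplexed mRNA reporter assay, HepG2, 24 h. Reporter cDNA amplified, 6-FAM primer-extended, HpaI-cut, CE-sized; DMSO = negative control and baseline.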

Where “and” joins values, the source holds several entries; their conditions need not be identical. Equal values may be shown once. A structure can be active in one record and inactive in another. Calls of active or inactive are those of the source. Rule for the calls: active = hit-call score of the fitted dose curve at least 0.9, where 1 is the maximum; inactive = score below 0.9.

Signal transducer and activator of transcription 3 (Homo sapiens), sequence (P40763 whole entry, looked up): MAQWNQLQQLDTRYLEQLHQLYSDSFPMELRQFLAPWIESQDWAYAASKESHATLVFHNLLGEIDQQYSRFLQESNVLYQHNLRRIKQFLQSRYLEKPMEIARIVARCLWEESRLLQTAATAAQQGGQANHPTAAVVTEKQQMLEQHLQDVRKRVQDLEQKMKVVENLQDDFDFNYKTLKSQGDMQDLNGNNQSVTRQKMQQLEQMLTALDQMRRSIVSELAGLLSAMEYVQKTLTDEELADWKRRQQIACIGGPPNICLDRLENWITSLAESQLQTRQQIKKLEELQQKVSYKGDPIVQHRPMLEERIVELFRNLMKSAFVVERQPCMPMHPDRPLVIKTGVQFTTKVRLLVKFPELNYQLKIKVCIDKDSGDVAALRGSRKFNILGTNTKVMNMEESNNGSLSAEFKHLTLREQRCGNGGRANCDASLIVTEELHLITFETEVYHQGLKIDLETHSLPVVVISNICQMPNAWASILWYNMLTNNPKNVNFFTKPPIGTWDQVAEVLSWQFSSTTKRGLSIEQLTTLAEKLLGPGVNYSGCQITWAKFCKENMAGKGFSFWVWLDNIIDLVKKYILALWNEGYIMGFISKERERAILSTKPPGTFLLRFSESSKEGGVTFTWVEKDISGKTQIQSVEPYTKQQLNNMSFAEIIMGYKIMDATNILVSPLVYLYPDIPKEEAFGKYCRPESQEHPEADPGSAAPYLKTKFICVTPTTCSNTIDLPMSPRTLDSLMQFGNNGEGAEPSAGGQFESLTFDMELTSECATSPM
Heat shock factor protein 1 (Homo sapiens), sequence (Q00613 whole entry, looked up): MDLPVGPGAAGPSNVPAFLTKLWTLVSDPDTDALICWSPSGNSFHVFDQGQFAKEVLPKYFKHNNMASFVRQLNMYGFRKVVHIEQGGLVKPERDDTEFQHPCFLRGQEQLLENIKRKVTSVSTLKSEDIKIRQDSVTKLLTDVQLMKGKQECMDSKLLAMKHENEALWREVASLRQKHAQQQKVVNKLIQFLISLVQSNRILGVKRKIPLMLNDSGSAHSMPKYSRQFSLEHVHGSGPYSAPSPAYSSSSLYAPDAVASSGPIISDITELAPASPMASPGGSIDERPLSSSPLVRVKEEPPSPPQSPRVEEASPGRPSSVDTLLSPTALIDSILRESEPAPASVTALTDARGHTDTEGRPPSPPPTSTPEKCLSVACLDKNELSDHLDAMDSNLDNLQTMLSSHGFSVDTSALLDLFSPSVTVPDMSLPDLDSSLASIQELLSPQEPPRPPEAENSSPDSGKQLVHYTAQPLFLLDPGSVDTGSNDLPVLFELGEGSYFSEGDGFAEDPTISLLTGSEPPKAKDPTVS
Bile acid receptor (Homo sapiens), sequence (Q96RI1 whole entry, looked up): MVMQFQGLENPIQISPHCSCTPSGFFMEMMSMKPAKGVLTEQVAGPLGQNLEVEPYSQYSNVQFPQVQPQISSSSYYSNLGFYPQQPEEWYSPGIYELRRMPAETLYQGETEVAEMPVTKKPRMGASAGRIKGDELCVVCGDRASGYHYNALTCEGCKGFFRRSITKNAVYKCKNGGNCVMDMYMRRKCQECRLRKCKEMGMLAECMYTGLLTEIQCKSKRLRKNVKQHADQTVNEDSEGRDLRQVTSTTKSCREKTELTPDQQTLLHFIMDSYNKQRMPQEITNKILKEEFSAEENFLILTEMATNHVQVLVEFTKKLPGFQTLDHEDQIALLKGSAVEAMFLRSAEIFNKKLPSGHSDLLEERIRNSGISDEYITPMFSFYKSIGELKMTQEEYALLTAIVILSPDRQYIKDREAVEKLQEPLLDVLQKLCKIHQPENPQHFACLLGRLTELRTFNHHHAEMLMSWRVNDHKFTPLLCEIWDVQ
Hepatocyte nuclear factor 6 (Homo sapiens), sequence (Q9UBC0 whole entry, looked up, the tested form may be a part): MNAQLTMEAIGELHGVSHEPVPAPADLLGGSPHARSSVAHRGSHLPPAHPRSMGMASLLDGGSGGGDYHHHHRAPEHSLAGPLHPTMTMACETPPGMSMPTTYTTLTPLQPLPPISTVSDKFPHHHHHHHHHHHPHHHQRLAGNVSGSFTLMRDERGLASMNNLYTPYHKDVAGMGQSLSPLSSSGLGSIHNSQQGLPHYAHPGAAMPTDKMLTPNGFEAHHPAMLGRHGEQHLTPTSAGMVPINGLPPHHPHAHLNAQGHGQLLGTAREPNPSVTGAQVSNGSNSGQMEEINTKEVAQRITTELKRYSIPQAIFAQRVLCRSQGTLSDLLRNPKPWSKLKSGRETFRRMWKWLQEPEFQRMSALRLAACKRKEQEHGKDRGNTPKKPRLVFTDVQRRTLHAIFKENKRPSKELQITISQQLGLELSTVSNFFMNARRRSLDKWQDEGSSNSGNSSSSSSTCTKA
Hypoxia-inducible factor 1-alpha (Homo sapiens), sequence (Q16665 whole entry, looked up): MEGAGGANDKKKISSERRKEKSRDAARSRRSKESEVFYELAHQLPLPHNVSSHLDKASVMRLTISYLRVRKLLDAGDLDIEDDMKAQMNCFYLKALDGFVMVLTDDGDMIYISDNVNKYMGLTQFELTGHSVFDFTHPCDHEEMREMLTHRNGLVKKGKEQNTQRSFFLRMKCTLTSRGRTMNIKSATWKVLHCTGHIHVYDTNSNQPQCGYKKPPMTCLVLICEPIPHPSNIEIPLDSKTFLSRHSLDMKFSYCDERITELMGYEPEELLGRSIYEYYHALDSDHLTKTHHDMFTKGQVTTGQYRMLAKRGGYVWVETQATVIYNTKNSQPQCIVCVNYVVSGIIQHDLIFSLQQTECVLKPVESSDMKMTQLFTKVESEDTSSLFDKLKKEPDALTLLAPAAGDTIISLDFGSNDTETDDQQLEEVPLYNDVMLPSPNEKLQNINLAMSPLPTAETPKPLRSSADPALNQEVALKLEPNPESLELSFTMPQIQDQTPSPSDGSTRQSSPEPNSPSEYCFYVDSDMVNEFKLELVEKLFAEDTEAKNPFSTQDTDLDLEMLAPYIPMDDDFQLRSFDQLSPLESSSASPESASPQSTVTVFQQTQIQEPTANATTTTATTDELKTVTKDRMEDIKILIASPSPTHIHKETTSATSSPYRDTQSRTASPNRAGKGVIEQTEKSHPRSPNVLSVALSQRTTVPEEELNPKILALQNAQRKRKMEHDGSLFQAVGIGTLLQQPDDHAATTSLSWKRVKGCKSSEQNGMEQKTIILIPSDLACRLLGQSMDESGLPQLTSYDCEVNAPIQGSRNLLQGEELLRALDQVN
Transcription factor Sp1 (Homo sapiens), sequence (P08047 whole entry, looked up): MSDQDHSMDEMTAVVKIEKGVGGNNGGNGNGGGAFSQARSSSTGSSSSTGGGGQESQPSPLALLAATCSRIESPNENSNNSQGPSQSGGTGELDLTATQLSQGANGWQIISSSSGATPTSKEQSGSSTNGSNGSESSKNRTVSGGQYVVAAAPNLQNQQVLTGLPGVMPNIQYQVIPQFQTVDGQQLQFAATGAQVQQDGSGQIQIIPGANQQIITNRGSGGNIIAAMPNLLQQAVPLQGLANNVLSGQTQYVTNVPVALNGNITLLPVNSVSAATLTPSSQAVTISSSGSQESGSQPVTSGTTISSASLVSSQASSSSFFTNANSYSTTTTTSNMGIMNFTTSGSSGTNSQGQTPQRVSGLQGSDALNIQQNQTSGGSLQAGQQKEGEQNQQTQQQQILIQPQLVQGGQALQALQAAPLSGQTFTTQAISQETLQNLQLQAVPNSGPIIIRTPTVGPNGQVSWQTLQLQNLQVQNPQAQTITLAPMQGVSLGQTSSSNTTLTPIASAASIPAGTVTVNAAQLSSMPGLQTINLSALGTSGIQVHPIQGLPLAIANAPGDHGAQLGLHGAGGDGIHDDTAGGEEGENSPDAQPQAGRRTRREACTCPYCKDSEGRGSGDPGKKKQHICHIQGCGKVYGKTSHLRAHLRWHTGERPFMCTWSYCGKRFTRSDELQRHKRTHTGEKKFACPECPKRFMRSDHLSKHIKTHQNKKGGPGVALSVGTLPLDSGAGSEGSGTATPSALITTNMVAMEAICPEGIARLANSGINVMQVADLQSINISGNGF
Paired box protein Pax-6 (Homo sapiens), sequence (P26367 whole entry, looked up): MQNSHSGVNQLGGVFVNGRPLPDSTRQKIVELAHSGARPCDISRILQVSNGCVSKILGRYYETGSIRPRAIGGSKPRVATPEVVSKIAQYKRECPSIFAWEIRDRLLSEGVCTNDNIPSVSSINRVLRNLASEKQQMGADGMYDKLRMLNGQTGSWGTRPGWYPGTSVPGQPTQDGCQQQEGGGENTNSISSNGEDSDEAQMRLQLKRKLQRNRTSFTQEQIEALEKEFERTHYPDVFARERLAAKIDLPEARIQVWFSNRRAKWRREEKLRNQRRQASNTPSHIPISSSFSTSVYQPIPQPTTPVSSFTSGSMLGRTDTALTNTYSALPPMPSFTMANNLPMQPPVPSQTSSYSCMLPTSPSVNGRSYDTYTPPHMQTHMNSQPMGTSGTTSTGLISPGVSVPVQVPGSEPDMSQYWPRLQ

With `CCOc1nc(NC)nc(NC(=O)NS(=O)(=O)c2ccccc2C(=O)OC)n1`, the molecule was called inactive in test [1], in test [2], in test [3], in [4], in test [5] and in [6]. Moreover, the call in [7], in test [8], in [9], in test [10], in test [11] and in [12] was inactive. Besides, the call in [13], in test [14], in [15], in test [16], in test [17] and in [18] was inactive.

Turning to `COc1nn(CSP(=S)(OC)OC)c(=O)s1`, the result in test [1], in test [2], in [3], in [4], in test [5] and in [7] was inactive. Further, the result in test [8], in [9], in [10], in test [12], in test [14] and in test [15] was inactive. Besides, the molecule was classed as inactive in [16], in test [17] and in [18]. Besides, the AC50 was 50 µM (active) in test [11] and 15.6 µM (active) in [13].

With `OCCOc1ccccc1`, the outcome in [1], in test [2], in test [3], in [4], in [5] and in test [7] was inactive. In addition, the molecule was called inactive in test [8], in test [9], in [10], in test [11], in test [12] and in test [13]. The call in test [14], in test [15], in [16], in [17], in [18] and in [19] was inactive.

`O=S1OCC2C(CO1)C1(Cl)C(Cl)=C(Cl)C2(Cl)C1(Cl)Cl` (configuration not stated): the call in test [1], in [2], in test [3], in test [4], in test [5] and in test [7] was inactive. In addition, the outcome in test [8], in test [9], in test [10], in test [11], in [12] and in test [15] was inactive. Further, the call in test [16], in test [17] and in test [18] was inactive. The concentration at half-maximal activity (AC50) in test [13] was 1.47 µM (active).

Turning to `O=[N+]([O-])/N=C1\NCCN1Cc1ccc(Cl)nc1`, the molecule was called inactive in test [1], in [2], in test [3], in test [4], in [5] and in test [6]. The molecule was classed as inactive in test [7], in test [8], in test [9], in test [10], in test [11] and in test [12]. The molecule was called inactive in test [15], in [16], in test [17], in test [18] and in [20]. Moreover, in test [13], the concentration at half-maximal activity (AC50) is 30.6 µM (active).

`Oc1ccc(Cl)cc1Cc1ccccc1`: the AC50 in test [1] is 16.4 µM (active); in test [9], 17.3 µM (active); in test [10], 16 µM (active); in test [11], 13.6 µM (active); in [12], 8.56 µM (active); in test [14], 9.13 µM (active) [middle of 6 runs]. Further, the AC50 was 8.2 µM (active) in [16]; 13.4 µM (active) in [17]; 7.03 µM (active) and 6.32 µM (active) in test [18]. For the same molecule, the call in test [1], in test [3], in [4], in test [5], in test [7] and in test [8] was inactive. Besides, the outcome in [9], in test [10], in test [11], in test [12], in test [13] and in test [14] was inactive. In addition, the call in [16], in test [17], in test [18] and in [19] was inactive.

(Values after PubChem BioAssay (EPA / NIEHS).)
